Autofluor 339: intrinsic fluorescence of library compounds, ex339/em460 – biochemical, MLSMR library, data from DPM-DC assay, artefact control, profiling panel | compound autofluorescence, ex339/em460 nm, NADH buffer; stronger effect = higher value; 1 = no-compound wells, NADH background | 65,000 tested, 5.5% active | fluorescence fold increase at 10 µM;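 active = at 10 µM, mean starting fluorescence two-fold or more over control wells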;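 note: signal is the first read of a kinetic run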
NADH enzymes: blocks coupling enzymes of NAD/NADH assays. AID 774. coupled PK/LDH NADH assays, four targets. 65,000 tested, 0.02% active. IC50, µM (series often up to 10 µM);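 active = single-dose screening hits from any of four coupled enzyme assays that gave an IC50 when retested across doses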;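 note: the DPM-DC format reads NADH fluorescence rather than 340 nm absorbance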
MK inhibit: S. pneumoniae mevalonate kinase inhibition; purified MK, PK/LDH-coupled NADH absorbance 340 nm; inhibition, % at 10 µM; 65,000 tested, 0.48% active;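 active = ranked among the strongest by inhibition in the single 10 µM screen, a fixed top-ranked set picked for dose follow-up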
Abs 340nm: absorbance at 340 nm | compound absorbance at 340 nm, fold over control | fold change at 10 µM | 65,000 tested, under 10 active;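 active = at 10 µM dose, initial 340 nm absorbance at least 2 fold that of control wells; inactive = change under 2 fold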;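 note: initial absorbance extrapolated from kinetic A340 decline of NADH oxidation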
Spn PMK inh: S. pneumoniae PMK inhibition; purified PMK, PK/LDH-coupled NADH absorbance 340 nm; inhibition, % at 10 µM; 65,000 tested, 0.49% active; AID 539;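 active = top-ranked compounds by inhibition in the single 10 µM screen, taking a fixed number of the strongest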
Spn DPM-DC inh: blocks S. pneumoniae diphosphomevalonate decarboxylase; purified DPM-DC, PK/LDH coupled NADH fluorescence; calls only at 10 µM; 65,000 tested, 0.49% active; AID 556;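 active = the 320 compounds with the highest percent inhibition in the single-dose primary screen, excluding strongly autofluorescent ones, cut at about 32% in these data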;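 note: kinetic rate of NADH fluorescence loss reporting ADP formed by the decarboxylase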
Numbers stand for hits; 0 = inactive; - = no result given; + = active, no number. An excerpt weighted towards active compounds, which were near 6.8% of everything screened.

SMILES	Autofluor 339	NADH enzymes	MK inhibit	Abs 340nm	Spn PMK inh	Spn DPM-DC inh
O=c1c2cc(N3CCOCC3)ccc2[nH]c(=S)n1Cc1ccccn1	3.5	0	0	0	0	+
O=S1(=O)c2cccc3cccc(c23)N1Cc1ccc(-c2nnco2)cc1	2.8	0	0	0	0	0
COc1ccc(-n2cnc3cc(NCc4cccs4)ccc32)cc1	0	0	0	0	0	0
Cc1nnc2sc(-c3cccc4ccccc34)nn12	2.2	0	0	0	0	0
O=C(CCC1CCCCC1)Nc1c2c(nn1-c1ccc(F)cc1)CS(=O)C2 (centres undefined)	0	0	0	0	0	0
CN1C2C=C3C(C#N)=C(N)C(C#N)(C#N)[C@@H](c4ccc(Cl)cc4)[C@@H]3C1CC2 (some centres undefined)	0	0	0	0	0	0
Cc1ccccc1-n1nc2c(c1NC(=O)c1c(-c3ccccc3Cl)noc1C)CSC2	0	0	0	0	0	0
CCC(C)(C)n1nnnc1C(c1cccnc1)N1CCCc2ccccc21 (centres undefined)	0	0	0	0	28	0
CCOc1ccc(C2C(C(=O)Nc3ccc(F)cc3)=C(C)Nc3nc(CCCO)nn32)cc1 (centres undefined)	0	0	0	0	0	0
O=c1cc(-c2ccco2)oc2ccc(Cl)cc12	2.4	0	0	0	0	-
CN(c1ccc(Cl)cc1)c1cc(=O)n(C)c2ccccc12	0	0	0	0	0	0
CCCCOC(=O)Nc1cc(OC)c(Cl)cc1OC	0	0	0	0	0	0
OCCNCC1(O)C2CC3CC(C2)CC1C3 (centres undefined)	0	0	0	0	26	0
CCCC(C(=O)NC1CCCC1)N(CCCN1CCOCC1)C(=O)c1snc(C(N)=O)c1N (centres undefined)	2.2	0	0	0	0	0
Cc1cc(C)c(C#N)c(SCC(=O)N2CCCCC2)n1	0	0	0	0	0	0
O=S1(=O)c2cccc3cccc(c23)N1Cc1nnc(-c2ccccc2Br)o1	0	0	0	0	0	0
CCc1cccc(C)c1NC(=O)C1=C(C(=O)O)CCCC1	0	0	0	0	0	0
CCCCC(=O)Nc1ccc(C(=O)NCC(=O)OC)cc1	0	0	0	0	0	0
COc1ccc(CCNc2oc(-c3ccccc3OC)nc2C#N)cc1	3	0	0	0	0	-
Cc1ccc(S(=O)(=O)c2cc3c(=O)n4ccccc4nc3n(CC3CCCO3)c2=N)cc1 (centres undefined)	0	0	0	0	0	0
O=S(=O)(Cc1nc2ccccc2s1)c1ccccc1	0	0	0	0	0	0
CCOC(=O)c1cc(-c2ccc3c(c2)OCO3)nc2onc(C)c12	3.28	0	0	0	0	-
O=C(c1cccs1)c1ccc(-c2cccs2)s1	2.4	0	0	0	0	0
CCOc1ccc2[nH]c(=O)c(CN(Cc3cccs3)Cc3nnnn3C(C)(C)C)cc2c1	2.4	0	0	0	0	0
CCCOc1ccc(C2/C(=C(/O)c3ccccc3)C(=O)C(=O)N2CCCN(C)C)cc1OC (centres undefined)	0	0	0	0	0	0
SMILES	Autofluor 339	NADH enzymes	MK inhibit	Abs 340nm	Spn PMK inh	Spn DPM-DC inh
c1csc(-c2cnc3n2CCCC3)c1	0	0	0	0	0	0
CN1C(=O)OC2(C)CCc3ccccc3C12C (centres undefined)	0	0	0	0	31	0
CC(=O)Nc1cccc(NC(=O)C2CCCN2C(=O)Nc2ccc(Cl)cc2)c1 (centres undefined)	0	0	0	0	0	0
CCOC(=O)c1sc(=NC(=O)c2ccc(S(=O)(=O)N3CCOCC3)cc2)n(C)c1C	0	0	0	0	0	0
COc1ccc2cc(CN(C(=O)Nc3ccccc3OC)C3CCCC3)c(=O)[nH]c2c1	0	0	0	0	0	0
COc1cc2ccccc2cc1C(=O)OCC(=O)N1CCOCC1	5.1	0	0	0	0	-
O=c1c2ccccc2nnn1CSc1nnc(-c2cccs2)n1Cc1ccccc1	0	0	76	0	0	0
CN1CCc2c(sc3c2C(=O)NC(c2ccccn2)N3)C1 (centres undefined)	2.4	0	0	0	0	0
Cc1ccc2c(COC(=O)c3cnc(C)cn3)cc(=O)oc2c1	0	0	0	0	0	0
CCCc1noc(-c2ccc(-c3ccccc3)cc2)n1	0	0	0	0	0	0
Cc1cc(C)n(-c2ccc(C(=O)Nc3nnc(C4CC4)s3)cc2)n1	0	0	0	0	0	0
CCOC(=O)c1c(NC(=O)COC)sc2c1CCCC2	0	0	0	0	0	0
Cc1cc(C)c(S(=O)(=O)NCc2cn3c(C)csc3n2)cc1C	0	0	0	0	0	+
CCCCCCc1ccc(OCC(=O)O)cc1OCC(=O)O	0	0	0	0	0	0
CC1=C(C#N)C(c2cccnc2)C2=C(CC(C)(C)CC2=O)N1 (centres undefined)	2.1	0	0	0	0	-
COc1ccc(-c2nc(C#N)c(NCCCN(C)C)o2)cc1OC	3.1	0	0	0	0	-
COc1ccc2c(c1)OC1(C)CC2C(C(=O)c2ccccc2OC)C(=O)N1 (centres undefined)	0	0	0	0	28.0	0
COc1ccc2cc(CN(CCCN3CCOCC3)Cc3nnnn3C3CCCCC3)c(=O)[nH]c2c1	0	0	0	0	0	0
COc1ccccc1C(=O)N1CCN(c2nc3cc(C)c(C)cc3cc2C#N)CC1	2.8	0	0	0	0	0
CCC(OC(=O)c1ccco1)C(=O)NCc1ccc(C)cc1 (centres undefined)	0	0	0	0	0	0
COC(=O)c1ccccc1NC(=O)n1cc(C)cn1	3.6	0	0	0	0	-
CCC(COC(=O)Nc1cccc(C)c1)NC(=O)OCC(C)C (centres undefined)	0	0	0	0	0	0
N=c1n(CCN2CCOCC2)c2ccccc2n1CC(=O)c1ccc(Cl)c(Cl)c1	0	0	0	0	26	0
Cc1cc(OC(=O)CNC(=O)OC(C)(C)C)c2c(C)cc(=O)oc2c1	0	0	0	0	0	0
CCOc1ccc(C(=O)NCCCN(CC)CC)cc1	0	0	0	0	0	0
SMILES	Autofluor 339	NADH enzymes	MK inhibit	Abs 340nm	Spn PMK inh	Spn DPM-DC inh
Cc1nc2ccc3nc(NC(=O)c4ccco4)sc3c2s1	0	0	0	0	30	0
Cc1ccc(N(C(C)C(=O)Nc2ccc(S(=O)(=O)N3CCOCC3)cc2)S(C)(=O)=O)cc1 (centres undefined)	0	0	0	0	0	0
CC(C)OC(=O)c1cccnc1SCc1cc(=O)n2ccccc2n1	0	0	0	0	28.0	0
CCOC(=O)C(CC)Sc1nc(-c2ccc(OC)cc2)nc2c1c(=O)n(C)c(=O)n2C (centres undefined)	4.98	0	0	0	0	-
N#CC1=C2C=CC=CN2CC1=O	2.3	0	0	0	0	-
CCc1nc(-c2ccc(-c3ccc(OC)cc3)nc2OC)no1	2.13	0	0	0	0	-
CC(C)C(NC(=O)OCc1ccccc1)C(=O)OCC(=O)NCc1ccco1 (centres undefined)	0	0	0	0	0	0
CCCCc1c(C)c2ccc(OCC(C)=O)cc2oc1=O	2.3	0	0	0	0	-
